According to paper PMC11574364:

Target: T1, PIG38 (Homo sapiens, UniProt Q8TC92)
T1 sequence: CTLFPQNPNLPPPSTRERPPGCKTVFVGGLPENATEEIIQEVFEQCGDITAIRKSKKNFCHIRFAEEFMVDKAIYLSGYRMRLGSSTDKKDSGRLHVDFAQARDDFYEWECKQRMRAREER
Test: protein domain microarray probed with biotinylated miRNA; Domain array: 20 mM Tris-HCl pH 7.4, 200 mM KCl, 0.2 mM EDTA, 0.05% NP40, 2 ug/ul heparin, overnight 4 C. ORF array: PBS pH 7.0 with RNase inhibitor, 100 ng RNA; high values mean tight binding
Settings: ssRNA

Sequence	binding signal
UGAGGUAGUAGGUUGUGUGGUU	72.8 ± 3.97 fluorescence intensity
UGAGGUAGUAGGUUGUAUAGUU	21.4 ± 1.44 fluorescence intensity
UGAGGUAGUAGGUUGUAUGGUU	53 ± 2.3 fluorescence intensity
CAGUGCAAUGAUGAAAGGGCAU	31.7 ± 0.785 fluorescence intensity
AGAGGUAGUAGGUUGCAUAGUU	44.1 ± 0.488 fluorescence intensity

Target: KRR1 (Homo sapiens, UniProt Q13601)
Sequence (Q13601 36-250): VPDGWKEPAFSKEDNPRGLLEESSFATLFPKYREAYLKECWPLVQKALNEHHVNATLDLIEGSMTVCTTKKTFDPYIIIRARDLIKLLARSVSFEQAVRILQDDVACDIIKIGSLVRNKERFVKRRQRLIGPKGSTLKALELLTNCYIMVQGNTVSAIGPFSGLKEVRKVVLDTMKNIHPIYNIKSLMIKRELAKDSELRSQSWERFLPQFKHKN
Test: as above
Settings: ssRNA

Sequence	binding signal
UGAGGUAGUAGGUUGUGUGGUU	153 ± 3.37 fluorescence intensity
UGAGGUAGUAGGUUGUAUAGUU	20.5 ± 1.99 fluorescence intensity
UGAGGUAGUAGGUUGUAUGGUU	92.2 ± 12.2 fluorescence intensity
CAGUGCAAUGAUGAAAGGGCAU	74.2 ± 2.13 fluorescence intensity
AGAGGUAGUAGGUUGCAUAGUU	73.6 ± 7.55 fluorescence intensity

Target: T2, NOVA2(3) (Homo sapiens, UniProt Q9UNW9)
T2 sequence: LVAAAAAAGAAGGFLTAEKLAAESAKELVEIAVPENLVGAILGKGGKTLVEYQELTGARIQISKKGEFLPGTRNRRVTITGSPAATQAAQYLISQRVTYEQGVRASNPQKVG
Test: as above
Settings: ssRNA

Sequence	binding signal
UGAGGUAGUAGGUUGUGUGGUU	271 ± 8.31 fluorescence intensity
UGAGGUAGUAGGUUGUAUAGUU	49.4 ± 3.28 fluorescence intensity
UGAGGUAGUAGGUUGUAUGGUU	144 ± 61.5 fluorescence intensity
UAGCUUAUCAGACUGAUGUUGA	63.2 ± 4.35 fluorescence intensity
CAGUGCAAUGAUGAAAGGGCAU	508 ± 29.8 fluorescence intensity
AGAGGUAGUAGGUUGCAUAGUU	1853 ± 17.2 fluorescence intensity

Target: T3, RNPC3(2) (Homo sapiens, UniProt Q96LT9)
T3 sequence: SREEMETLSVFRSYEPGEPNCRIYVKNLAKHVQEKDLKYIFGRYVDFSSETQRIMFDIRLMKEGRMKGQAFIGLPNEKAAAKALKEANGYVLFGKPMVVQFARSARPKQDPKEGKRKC
Test: as above
Settings: ssRNA

Sequence	binding signal
UGAGGUAGUAGGUUGUGUGGUU	301 ± 43.8 fluorescence intensity
UGAGGUAGUAGGUUGUAUAGUU	32.3 ± 6.65 fluorescence intensity
UGAGGUAGUAGGUUGUAUGGUU	130 ± 69.7 fluorescence intensity
UAGCUUAUCAGACUGAUGUUGA	72.3 ± 78 fluorescence intensity
CAGUGCAAUGAUGAAAGGGCAU	138 ± 35.8 fluorescence intensity
AGAGGUAGUAGGUUGCAUAGUU	168 ± 44.9 fluorescence intensity

Target: RBMXL1 (Homo sapiens, UniProt Q96E39)
Sequence (Q96E39 1-110): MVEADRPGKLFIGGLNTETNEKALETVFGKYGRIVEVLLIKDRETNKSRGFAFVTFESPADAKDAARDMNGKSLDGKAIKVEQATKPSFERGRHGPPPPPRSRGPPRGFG
Test: as above
Settings: ssRNA

Sequence	binding signal
UGAGGUAGUAGGUUGUGUGGUU	981 ± 17.4 fluorescence intensity
UGAGGUAGUAGGUUGUAUAGUU	300 ± 36.4 fluorescence intensity
UGAGGUAGUAGGUUGUAUGGUU	805 ± 10.1 fluorescence intensity
UAGCUUAUCAGACUGAUGUUGA	96.9 ± 4.67 fluorescence intensity
CAGUGCAAUGAUGAAAGGGCAU	1000 ± 56.8 fluorescence intensity
AGAGGUAGUAGGUUGCAUAGUU	1390 ± 47.7 fluorescence intensity

Target: T4, RBM38 (Homo sapiens, UniProt Q9H0Z9)
T4 sequence: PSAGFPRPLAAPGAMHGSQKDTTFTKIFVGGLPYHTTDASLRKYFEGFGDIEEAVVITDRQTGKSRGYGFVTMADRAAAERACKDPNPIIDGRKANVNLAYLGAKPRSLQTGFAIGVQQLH
Test: as above
Settings: ssRNA

Sequence	binding signal
UGAGGUAGUAGGUUGUGUGGUU	1950 ± 73.9 fluorescence intensity
UGAGGUAGUAGGUUGUAUAGUU	631 ± 19.8 fluorescence intensity
UGAGGUAGUAGGUUGUAUGGUU	1540 ± 34.6 fluorescence intensity
UAGCUUAUCAGACUGAUGUUGA	1790 ± 23.9 fluorescence intensity
CAGUGCAAUGAUGAAAGGGCAU	1690 ± 55.6 fluorescence intensity
AGAGGUAGUAGGUUGCAUAGUU	2315 ± 13.9 fluorescence intensity

Target: IGF2BP2(3-4) (Homo sapiens, UniProt Q9Y6M1)
Sequence (Q9Y6M1 410-599): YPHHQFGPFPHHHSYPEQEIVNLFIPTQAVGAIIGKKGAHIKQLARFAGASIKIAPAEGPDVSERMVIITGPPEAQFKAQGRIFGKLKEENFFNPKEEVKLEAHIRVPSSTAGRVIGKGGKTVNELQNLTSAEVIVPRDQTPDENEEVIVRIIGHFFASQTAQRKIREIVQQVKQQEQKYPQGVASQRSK
Test: as above
Settings: ssRNA

Sequence	binding signal
UGAGGUAGUAGGUUGUGUGGUU	1420 ± 38.2 fluorescence intensity
UGAGGUAGUAGGUUGUAUAGUU	412 ± 46 fluorescence intensity
UGAGGUAGUAGGUUGUAUGGUU	1720 ± 120 fluorescence intensity
UAGCUUAUCAGACUGAUGUUGA	59.8 ± 2.54 fluorescence intensity
CAGUGCAAUGAUGAAAGGGCAU	904 ± 85.6 fluorescence intensity
AGAGGUAGUAGGUUGCAUAGUU	1780 ± 95.8 fluorescence intensity

Target: STAU1(2) (Homo sapiens, UniProt O95793)
Sequence (O95793 164-271): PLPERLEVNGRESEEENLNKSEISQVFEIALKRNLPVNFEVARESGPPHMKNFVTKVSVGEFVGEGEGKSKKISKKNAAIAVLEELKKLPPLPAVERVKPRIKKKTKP
Test: as above
Settings: ssRNA

Sequence	binding signal
UGAGGUAGUAGGUUGUGUGGUU	123 ± 31.3 fluorescence intensity
UGAGGUAGUAGGUUGUAUGGUU	78.8 ± 6.29 fluorescence intensity
CAGUGCAAUGAUGAAAGGGCAU	23.7 ± 6.78 fluorescence intensity
AGAGGUAGUAGGUUGCAUAGUU	52.2 ± 5.35 fluorescence intensity
